# Key:
# [1] = biological target: Death-associated protein kinase 1 (Homo sapiens) (UniProt P53355); conditions: at 10 µM
# [2] = biological target: T1, Discoidin domain-containing receptor 2 (Homo sapiens) (UniProt Q16832); conditions: at 1 µM
# T1 sequence (whole entry): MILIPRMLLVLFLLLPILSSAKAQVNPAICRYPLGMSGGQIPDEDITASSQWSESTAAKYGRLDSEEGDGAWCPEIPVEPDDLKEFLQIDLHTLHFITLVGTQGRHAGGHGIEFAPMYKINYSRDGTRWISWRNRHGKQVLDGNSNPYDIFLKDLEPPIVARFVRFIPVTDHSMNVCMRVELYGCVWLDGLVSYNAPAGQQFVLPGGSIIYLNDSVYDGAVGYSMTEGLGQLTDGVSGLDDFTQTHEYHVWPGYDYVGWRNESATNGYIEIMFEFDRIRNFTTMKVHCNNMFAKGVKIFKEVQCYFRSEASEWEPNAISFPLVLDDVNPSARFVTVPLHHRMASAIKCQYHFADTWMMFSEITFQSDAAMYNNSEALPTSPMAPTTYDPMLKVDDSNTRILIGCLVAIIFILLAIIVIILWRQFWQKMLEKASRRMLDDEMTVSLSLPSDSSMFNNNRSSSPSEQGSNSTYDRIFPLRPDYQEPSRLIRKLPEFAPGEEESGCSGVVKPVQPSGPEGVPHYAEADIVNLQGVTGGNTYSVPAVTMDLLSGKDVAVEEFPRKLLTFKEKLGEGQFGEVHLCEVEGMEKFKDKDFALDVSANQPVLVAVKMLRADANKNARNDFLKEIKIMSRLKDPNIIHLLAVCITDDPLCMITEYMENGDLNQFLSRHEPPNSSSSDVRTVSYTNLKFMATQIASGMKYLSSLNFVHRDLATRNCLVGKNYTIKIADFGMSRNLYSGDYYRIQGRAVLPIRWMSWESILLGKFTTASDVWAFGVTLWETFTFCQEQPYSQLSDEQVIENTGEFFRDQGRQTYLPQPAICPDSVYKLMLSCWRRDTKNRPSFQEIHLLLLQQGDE
# [3] = biological target: T1, Discoidin domain-containing receptor 2 (Homo sapiens); conditions: at 10 µM
# [4] = biological target: T2, Myotonin-protein kinase (Homo sapiens) (UniProt Q09013); conditions: at 1 µM
# T2 sequence (whole entry): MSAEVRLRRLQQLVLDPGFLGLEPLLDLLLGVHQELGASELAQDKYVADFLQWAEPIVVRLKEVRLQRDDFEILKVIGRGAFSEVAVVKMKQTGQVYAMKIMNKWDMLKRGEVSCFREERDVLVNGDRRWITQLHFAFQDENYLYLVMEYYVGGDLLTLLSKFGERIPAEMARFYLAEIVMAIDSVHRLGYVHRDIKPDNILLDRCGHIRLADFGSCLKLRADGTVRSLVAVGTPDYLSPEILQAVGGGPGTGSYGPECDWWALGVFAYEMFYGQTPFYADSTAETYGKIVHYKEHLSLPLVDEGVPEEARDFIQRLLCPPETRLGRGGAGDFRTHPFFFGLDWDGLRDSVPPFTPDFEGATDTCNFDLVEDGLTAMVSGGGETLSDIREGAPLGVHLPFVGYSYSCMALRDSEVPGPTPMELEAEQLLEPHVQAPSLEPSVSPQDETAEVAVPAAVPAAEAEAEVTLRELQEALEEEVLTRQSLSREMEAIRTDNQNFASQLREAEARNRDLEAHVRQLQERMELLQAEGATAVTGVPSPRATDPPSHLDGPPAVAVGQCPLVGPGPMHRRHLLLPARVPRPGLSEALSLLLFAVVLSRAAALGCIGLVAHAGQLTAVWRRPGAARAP
# [5] = biological target: T3, Serine/threonine-protein kinase 17A (Homo sapiens) (UniProt Q9UEE5); conditions: at 1 µM
# T3 sequence (whole entry): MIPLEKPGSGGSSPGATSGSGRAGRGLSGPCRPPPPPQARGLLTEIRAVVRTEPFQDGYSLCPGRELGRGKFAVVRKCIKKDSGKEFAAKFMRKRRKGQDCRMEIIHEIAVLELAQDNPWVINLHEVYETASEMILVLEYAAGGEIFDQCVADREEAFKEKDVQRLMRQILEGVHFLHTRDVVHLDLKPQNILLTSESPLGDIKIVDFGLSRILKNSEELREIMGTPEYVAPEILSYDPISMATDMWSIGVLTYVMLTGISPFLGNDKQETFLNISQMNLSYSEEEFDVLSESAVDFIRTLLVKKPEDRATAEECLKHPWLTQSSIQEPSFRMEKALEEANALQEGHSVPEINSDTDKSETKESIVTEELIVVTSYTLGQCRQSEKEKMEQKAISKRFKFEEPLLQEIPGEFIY
# [6] = biological target: T3, Serine/threonine-protein kinase 17A (Homo sapiens); conditions: at 10 µM
# [7] = biological target: T4, Ephrin type-A receptor 1 (Homo sapiens) (UniProt P21709); conditions: at 1 µM
# T4 sequence (whole entry): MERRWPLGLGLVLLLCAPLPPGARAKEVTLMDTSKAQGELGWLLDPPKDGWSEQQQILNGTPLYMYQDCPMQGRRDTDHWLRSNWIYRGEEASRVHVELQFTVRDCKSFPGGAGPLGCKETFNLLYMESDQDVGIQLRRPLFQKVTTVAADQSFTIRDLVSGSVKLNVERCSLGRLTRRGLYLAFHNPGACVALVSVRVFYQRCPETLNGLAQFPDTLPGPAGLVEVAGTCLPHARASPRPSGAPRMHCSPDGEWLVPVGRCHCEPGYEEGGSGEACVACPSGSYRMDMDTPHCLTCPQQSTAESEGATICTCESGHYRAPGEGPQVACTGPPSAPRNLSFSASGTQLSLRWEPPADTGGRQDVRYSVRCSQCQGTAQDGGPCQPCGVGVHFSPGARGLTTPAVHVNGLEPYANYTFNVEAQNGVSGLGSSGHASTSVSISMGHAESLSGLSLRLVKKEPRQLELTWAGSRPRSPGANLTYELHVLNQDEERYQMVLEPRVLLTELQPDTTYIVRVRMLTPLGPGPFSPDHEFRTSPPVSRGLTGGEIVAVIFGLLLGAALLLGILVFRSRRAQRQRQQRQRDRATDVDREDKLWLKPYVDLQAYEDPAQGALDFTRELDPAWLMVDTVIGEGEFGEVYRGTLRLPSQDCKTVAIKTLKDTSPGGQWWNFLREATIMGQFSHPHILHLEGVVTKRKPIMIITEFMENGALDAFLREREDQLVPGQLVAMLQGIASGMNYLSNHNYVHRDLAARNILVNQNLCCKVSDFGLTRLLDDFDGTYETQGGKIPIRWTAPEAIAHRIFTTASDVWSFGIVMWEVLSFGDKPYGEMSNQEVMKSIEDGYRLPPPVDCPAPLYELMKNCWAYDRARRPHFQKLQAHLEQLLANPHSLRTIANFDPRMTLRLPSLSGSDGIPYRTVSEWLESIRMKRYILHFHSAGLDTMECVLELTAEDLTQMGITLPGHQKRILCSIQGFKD
# [8] = biological target: T4, Ephrin type-A receptor 1 (Homo sapiens); conditions: at 10 µM
# [9] = biological target: T5, Serine/threonine-protein kinase DCLK2 (Homo sapiens) (UniProt Q8N568); conditions: at 1 µM
# T5 sequence (whole entry): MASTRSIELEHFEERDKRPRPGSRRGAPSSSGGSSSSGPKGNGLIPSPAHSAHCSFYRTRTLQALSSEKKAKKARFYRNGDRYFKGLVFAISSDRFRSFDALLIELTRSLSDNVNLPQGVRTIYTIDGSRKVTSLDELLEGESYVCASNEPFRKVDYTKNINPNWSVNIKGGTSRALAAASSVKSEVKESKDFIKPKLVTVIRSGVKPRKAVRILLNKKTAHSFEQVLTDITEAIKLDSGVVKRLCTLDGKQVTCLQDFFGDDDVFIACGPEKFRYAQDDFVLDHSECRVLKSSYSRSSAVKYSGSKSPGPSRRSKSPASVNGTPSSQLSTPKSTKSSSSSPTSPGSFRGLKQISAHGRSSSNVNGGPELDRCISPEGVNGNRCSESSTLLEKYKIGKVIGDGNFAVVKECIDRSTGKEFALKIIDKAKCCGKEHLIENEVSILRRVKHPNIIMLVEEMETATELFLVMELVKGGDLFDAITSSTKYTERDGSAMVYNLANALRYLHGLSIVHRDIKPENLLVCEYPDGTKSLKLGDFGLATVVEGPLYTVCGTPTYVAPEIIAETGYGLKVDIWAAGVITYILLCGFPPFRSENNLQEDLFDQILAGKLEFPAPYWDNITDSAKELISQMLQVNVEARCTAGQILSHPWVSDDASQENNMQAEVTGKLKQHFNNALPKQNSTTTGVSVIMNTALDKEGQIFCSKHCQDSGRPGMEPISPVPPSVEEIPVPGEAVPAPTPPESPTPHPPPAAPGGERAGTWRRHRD
# [10] = biological target: T2, Myotonin-protein kinase (Homo sapiens); conditions: at 10 µM
# [11] = biological target: T6, Dual specificity tyrosine-phosphorylation-regulated kinase 2 (Homo sapiens) (UniProt Q92630); conditions: at 1 µM
# T6 sequence (whole entry): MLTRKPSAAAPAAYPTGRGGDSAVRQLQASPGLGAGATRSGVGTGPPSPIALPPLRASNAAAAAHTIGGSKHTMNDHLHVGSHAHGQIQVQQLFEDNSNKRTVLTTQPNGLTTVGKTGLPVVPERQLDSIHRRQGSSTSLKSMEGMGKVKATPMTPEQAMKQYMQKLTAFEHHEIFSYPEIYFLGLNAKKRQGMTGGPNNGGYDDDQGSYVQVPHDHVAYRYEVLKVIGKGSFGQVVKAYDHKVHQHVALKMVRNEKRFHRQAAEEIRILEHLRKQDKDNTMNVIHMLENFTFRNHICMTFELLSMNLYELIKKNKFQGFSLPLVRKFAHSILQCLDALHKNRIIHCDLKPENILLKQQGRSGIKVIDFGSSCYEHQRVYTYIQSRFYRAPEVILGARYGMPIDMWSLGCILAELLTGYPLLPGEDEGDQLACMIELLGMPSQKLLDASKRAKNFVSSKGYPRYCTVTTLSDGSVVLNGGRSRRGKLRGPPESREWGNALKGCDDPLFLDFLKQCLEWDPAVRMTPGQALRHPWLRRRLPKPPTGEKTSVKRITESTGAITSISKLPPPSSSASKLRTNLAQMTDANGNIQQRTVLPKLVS
# [12] = biological target: T6, Dual specificity tyrosine-phosphorylation-regulated kinase 2 (Homo sapiens); conditions: at 10 µM
# [13] = biological target: Ephrin type-A receptor 2 (Homo sapiens) (UniProt P29317); conditions: at 1 µM
# [14] = biological target: T7, Ephrin type-A receptor 3 (Homo sapiens) (UniProt P29320); conditions: at 1 µM
# T7 sequence (whole entry): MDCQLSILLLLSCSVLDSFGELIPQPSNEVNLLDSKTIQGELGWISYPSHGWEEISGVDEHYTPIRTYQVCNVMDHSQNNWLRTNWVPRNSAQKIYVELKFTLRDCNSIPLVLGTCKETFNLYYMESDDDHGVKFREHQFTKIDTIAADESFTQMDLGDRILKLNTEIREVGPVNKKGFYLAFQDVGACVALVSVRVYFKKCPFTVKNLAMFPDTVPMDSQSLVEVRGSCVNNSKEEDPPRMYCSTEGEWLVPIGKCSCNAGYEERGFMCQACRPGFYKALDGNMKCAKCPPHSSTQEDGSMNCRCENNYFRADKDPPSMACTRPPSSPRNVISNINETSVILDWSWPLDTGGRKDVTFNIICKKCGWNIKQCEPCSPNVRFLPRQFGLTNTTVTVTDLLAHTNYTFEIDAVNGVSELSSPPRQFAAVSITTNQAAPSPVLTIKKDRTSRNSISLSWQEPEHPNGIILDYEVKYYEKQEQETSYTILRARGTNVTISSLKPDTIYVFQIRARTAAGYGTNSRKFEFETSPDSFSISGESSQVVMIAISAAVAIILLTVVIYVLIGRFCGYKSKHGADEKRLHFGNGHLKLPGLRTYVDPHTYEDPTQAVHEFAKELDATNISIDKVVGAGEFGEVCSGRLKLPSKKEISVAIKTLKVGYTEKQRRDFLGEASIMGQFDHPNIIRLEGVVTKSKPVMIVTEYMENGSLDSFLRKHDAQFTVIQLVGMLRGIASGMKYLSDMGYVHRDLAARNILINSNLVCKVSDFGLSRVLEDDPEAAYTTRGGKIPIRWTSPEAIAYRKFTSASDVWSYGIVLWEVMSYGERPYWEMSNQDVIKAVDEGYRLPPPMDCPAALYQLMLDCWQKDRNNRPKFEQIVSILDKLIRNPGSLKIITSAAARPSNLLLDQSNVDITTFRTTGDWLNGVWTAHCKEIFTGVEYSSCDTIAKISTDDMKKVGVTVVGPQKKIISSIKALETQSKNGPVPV
# [15] = biological target: T5, Serine/threonine-protein kinase DCLK2 (Homo sapiens); conditions: at 10 µM
# [16] = biological target: Ephrin type-A receptor 2 (Homo sapiens) (UniProt P29317); conditions: at 10 µM
# [17] = biological target: Epidermal growth factor receptor (Homo sapiens) (UniProt P00533); conditions: at 1 µM
# [18] = biological target: Epidermal growth factor receptor (Homo sapiens) (UniProt P00533); conditions: at 10 µM
# Death-associated protein kinase 1 (Homo sapiens), sequence (P53355 whole entry, looked up, the tested form may be a part): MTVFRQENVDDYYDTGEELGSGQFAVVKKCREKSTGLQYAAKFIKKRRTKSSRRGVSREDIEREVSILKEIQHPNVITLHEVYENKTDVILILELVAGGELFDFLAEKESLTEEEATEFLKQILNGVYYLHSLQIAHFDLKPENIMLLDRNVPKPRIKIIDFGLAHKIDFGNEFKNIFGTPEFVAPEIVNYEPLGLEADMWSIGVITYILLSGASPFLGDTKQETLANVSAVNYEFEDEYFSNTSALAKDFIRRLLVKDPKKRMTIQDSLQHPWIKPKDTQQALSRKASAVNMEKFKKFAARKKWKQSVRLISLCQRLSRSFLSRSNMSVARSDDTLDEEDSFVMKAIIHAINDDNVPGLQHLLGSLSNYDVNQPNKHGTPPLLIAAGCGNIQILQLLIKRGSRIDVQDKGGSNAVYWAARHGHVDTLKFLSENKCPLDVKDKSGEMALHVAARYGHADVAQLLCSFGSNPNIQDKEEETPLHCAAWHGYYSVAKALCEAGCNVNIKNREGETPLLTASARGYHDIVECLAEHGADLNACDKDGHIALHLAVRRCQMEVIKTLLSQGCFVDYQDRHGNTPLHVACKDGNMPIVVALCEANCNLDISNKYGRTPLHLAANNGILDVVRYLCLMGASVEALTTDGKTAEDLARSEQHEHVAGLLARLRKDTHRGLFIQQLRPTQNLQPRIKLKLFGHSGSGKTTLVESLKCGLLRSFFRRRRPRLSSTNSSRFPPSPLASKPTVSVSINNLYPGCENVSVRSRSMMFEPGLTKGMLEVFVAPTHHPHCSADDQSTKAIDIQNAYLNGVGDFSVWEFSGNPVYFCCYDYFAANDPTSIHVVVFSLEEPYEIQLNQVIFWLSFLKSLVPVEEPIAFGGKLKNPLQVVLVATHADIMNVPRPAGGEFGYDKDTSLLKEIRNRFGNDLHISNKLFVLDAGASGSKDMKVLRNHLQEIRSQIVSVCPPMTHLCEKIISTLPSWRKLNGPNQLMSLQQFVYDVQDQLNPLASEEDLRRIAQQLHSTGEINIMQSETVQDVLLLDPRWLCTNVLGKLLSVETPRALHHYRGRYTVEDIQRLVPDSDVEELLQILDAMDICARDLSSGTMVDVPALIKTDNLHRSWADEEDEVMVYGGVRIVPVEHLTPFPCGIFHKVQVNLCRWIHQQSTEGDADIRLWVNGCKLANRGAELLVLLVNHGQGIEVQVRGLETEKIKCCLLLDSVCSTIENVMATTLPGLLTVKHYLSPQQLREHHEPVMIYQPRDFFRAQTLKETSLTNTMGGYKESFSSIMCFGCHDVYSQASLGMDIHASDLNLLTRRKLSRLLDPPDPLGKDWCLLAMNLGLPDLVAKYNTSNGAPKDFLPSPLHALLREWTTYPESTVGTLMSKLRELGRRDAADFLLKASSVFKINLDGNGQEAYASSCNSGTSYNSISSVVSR
# Ephrin type-A receptor 2 (Homo sapiens), sequence (P29317 whole entry): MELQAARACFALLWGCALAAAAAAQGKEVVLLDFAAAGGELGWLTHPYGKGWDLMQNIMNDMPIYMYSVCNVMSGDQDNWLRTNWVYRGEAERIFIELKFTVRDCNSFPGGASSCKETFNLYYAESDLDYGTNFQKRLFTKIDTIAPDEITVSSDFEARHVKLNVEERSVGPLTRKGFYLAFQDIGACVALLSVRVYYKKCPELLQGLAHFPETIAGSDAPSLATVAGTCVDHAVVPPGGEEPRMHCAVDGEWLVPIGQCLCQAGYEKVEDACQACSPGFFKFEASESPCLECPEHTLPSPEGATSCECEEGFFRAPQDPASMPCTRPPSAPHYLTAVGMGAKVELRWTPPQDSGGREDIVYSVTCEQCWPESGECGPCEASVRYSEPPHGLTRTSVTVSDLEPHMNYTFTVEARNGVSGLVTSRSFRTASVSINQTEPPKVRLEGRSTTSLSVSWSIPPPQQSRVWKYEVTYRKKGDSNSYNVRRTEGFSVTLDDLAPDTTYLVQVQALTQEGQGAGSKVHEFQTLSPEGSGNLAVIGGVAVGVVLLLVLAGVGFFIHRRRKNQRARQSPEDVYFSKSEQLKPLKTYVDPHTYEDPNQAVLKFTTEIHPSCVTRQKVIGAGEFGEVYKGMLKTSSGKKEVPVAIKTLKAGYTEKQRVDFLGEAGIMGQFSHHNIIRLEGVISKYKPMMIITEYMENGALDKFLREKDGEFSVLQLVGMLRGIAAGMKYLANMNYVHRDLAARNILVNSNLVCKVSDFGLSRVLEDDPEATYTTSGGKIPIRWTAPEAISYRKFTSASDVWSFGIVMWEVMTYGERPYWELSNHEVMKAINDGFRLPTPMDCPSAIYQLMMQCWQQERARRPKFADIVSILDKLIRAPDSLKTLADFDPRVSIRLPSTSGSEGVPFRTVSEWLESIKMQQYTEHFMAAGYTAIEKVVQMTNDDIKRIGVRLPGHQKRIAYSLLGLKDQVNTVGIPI
# Epidermal growth factor receptor (Homo sapiens), sequence (P00533 whole entry): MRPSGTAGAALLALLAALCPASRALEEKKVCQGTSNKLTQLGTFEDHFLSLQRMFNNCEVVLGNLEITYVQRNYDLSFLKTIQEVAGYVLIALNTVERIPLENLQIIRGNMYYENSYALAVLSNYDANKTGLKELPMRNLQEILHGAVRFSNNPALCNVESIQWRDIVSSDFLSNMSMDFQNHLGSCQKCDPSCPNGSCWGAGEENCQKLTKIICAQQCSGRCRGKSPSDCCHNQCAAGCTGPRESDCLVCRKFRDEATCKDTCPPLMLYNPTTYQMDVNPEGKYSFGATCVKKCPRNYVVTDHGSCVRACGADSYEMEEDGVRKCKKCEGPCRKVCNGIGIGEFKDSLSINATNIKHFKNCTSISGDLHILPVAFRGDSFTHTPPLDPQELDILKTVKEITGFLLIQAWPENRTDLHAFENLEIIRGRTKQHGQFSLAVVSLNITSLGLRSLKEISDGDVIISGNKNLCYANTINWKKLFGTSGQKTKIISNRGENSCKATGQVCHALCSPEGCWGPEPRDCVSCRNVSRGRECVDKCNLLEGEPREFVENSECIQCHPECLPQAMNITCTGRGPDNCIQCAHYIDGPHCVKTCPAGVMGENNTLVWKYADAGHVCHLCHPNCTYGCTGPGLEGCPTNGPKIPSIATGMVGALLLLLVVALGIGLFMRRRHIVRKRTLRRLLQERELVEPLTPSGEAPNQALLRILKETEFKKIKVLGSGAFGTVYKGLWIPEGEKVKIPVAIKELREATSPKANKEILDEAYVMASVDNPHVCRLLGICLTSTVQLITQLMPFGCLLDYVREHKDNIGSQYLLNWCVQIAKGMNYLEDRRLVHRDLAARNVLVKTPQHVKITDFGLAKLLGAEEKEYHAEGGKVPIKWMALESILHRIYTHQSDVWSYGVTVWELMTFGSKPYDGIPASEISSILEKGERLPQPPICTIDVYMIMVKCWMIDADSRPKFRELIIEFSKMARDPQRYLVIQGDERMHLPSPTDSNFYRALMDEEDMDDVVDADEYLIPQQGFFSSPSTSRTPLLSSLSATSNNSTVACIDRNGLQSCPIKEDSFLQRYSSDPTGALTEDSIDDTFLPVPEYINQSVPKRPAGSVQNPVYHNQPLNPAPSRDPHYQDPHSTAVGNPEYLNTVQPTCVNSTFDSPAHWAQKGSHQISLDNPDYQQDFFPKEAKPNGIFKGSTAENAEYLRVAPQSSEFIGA
smiles,measurement,setting,value
COc1ccc(Cl)cc1NC(=O)Nc1cc(C)nc2ccccc12,residual activity,[1],66%
same,residual activity,[2],83%
same,residual activity,[3],39%
same,residual activity,[4],94%
same,residual activity,[5],97%
same,residual activity,[6],58%
same,residual activity,[7],89%
same,residual activity,[8],89%
CCOC(=O)c1c(C)[nH]c(/C=C2\C(=O)Nc3ccccc32)c1C,residual activity,[1],99%
same,residual activity,[5],86%
same,residual activity,[6],75%
same,residual activity,[7],83%
same,residual activity,[8],118%
CCOc1nc(NC(=O)Cc2cc(OC)ccc2OC)cc(N)c1C#N,residual activity,[9],138%
O=C1C(Cl)=C(N2C(=O)CCC2=O)C(=O)c2ccccc21,residual activity,[1],90%
same,residual activity,[2],89%
same,residual activity,[10],85%
same,residual activity,[6],82%
same,residual activity,[11],100%
same,residual activity,[12],92%
same,residual activity,[8],84%
same,residual activity,[13],93%
same,residual activity,[14],85%
NCCNc1ncc(C(N)=O)c(Nc2cccc(C(F)(F)F)c2)n1,residual activity,[9],73%
same,residual activity,[15],66%
same,residual activity,[6],60%
same,residual activity,[7],81%
same,residual activity,[8],45%
same,residual activity,[13],103%
same,residual activity,[16],76%
O=S(=O)(NCCNC/C=C/c1ccc(Br)cc1)c1cccc2cnccc12,residual activity,[15],100%
same,residual activity,[8],63%
O=c1c(-c2ccc(F)cc2)c(-c2ccncc2)[nH]n1-c1ccc(Cl)cc1,residual activity,[9],122%
same,residual activity,[3],36%
same,residual activity,[10],99%
same,residual activity,[6],71%
same,residual activity,[17],54%
same,residual activity,[18],6%
same,residual activity,[8],56%

# Reference: ChEMBL document CHEMBL2218924, “A broad activity screen in support of a chemogenomic map for kinase signalling research and drug discovery” (Biochem J, 2013)
